This is an account of results in PubChem BioAssay AID777 (Sanford-Burnham Center for Chemical Genomics, 2007).

Each structure is given as a SMILES string. The campaign covered roughly 96,000 compounds. About 19,000 (20%) were called active.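 The calls were made as follows: active = blocking of liver enzyme CYP2C9 beyond about 50% at 5 µM (limit read from the data); inactive = the rest.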 Only a sample is shown.

Sequence of Cytochrome P450 2C9 (Homo sapiens) (P11712 whole entry, looked up): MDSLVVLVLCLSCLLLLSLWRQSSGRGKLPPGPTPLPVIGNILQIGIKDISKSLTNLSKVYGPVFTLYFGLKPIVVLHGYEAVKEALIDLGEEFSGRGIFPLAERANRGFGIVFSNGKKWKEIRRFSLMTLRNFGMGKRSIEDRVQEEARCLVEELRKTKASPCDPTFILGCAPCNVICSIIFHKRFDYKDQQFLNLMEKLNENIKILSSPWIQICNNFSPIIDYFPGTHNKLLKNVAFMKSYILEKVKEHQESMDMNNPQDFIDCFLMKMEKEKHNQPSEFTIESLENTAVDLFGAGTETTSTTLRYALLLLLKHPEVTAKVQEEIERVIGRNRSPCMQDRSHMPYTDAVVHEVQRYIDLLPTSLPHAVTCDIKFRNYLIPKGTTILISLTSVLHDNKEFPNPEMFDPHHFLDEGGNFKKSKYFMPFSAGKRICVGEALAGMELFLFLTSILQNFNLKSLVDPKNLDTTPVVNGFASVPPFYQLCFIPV

This test addresses Cytochrome P450 2C9 (Homo sapiens) (UniProt P11712). As to the kind of experiment: blockers of cytochrome P450 2C9 activity – biochemical, luminescence, ADME assay, primary screen (AID 777). The following applies: CYP2C9 Supersomes, luciferin-H conversion, at 5 µM, hits give high values.
One may read the inhibition as the drop in the measured response relative to a control, in per cent. `c1ccc2c(CSCc3nc4ccccc4[nH]3)cccc2c1`: the inhibition was 85.1% (active).

For `Cn1c(=NC(=O)C2CC2)sc2cc(F)cc(F)c21`, the inhibition was -15.8% (inactive).

Consider `Cc1ccc(C)c(N2CCN(S(=O)(=O)c3ccc4c(c3)oc(=O)n4C)CC2)c1`, for which the inhibition is 88.4% (active).

`CC(=O)c1ccc2c(ccc3ccccc32)c1`: the inhibition is 40.7% (inactive).

As to `COc1ccc(Cl)cc1C(=O)NCC#N`, the inhibition is -80.7% (inactive).

Consider `CC(C(=O)Nc1ccc(F)c(F)c1F)N1CCCCCC1` (stereo unspecified), for which the inhibition is 13.7% (inactive).

`Cc1nn(-c2ccccc2)c2[nH]c(C(F)(F)F)cc(=O)c12`: the inhibition is 46.9% (inactive).

For the compound `COc1ccccc1N1CCN(C(=O)c2c(-c3c(Cl)cccc3Cl)noc2C)CC1`, the inhibition is 88% (active).

As to `CCc1nnc(NS(=O)(=O)c2ccc(N=Cc3c(C)[nH]n(-c4ccc(C)cc4)c3=O)cc2)s1`, the inhibition was 17% (inactive).

Consider `Cc1cccc(OCc2nnc(SCC(=O)N3CCN(C(=O)c4ccco4)CC3)n2C)c1C`, for which the inhibition is 5.9% (inactive).

Turning to `Cc1nnc(SCC(=O)N2CCN(c3ccccc3)CC2)n1-c1ccccc1`, the inhibition was 1.8% (inactive).

As to `O=C(NCc1ccco1)c1cc(-c2cccnc2)nc2ccc(Cl)cc12`, the inhibition was 17.9% (inactive).

For `COC(=O)c1ccc(CSc2nc3cc(Cl)ccc3o2)cc1`, the inhibition was -7.6% (inactive).

Take `Cc1ccc(C(=O)N/C(=C/C=C/c2ccccc2)C(=O)NCc2ccco2)cc1`: the inhibition was 36% (inactive).

For the compound `CC(=O)Nc1ccc(C(=O)CSc2nnc(Cc3ccccc3)o2)cc1`, the inhibition is 33.3% (inactive).

As to `COc1ccc2c(c1)cc1n2CCN=C1NN`, the inhibition is 42.7% (inactive).

For the compound `COC(=O)c1cn(CC(=O)NCc2cccs2)c2ccccc12`, the inhibition is 23.2% (inactive).

Regarding `CCN1C(=O)/C(=C\N2CCOCC2)SC1=S`, the inhibition is 8.1% (inactive).

On to `CCCNC(=O)c1ccccc1NC(=O)CSCc1ccc(OC)cc1`, for which the inhibition is 15.3% (inactive).

`CC(=O)c1sc(NC(=O)c2ccc(C)cc2)nc1C`: the inhibition was 6.9% (inactive).

In the case of `CCc1c(O)nc(SCC(=O)N2CCCCC2)n(-c2ccccc2C)c1=O`, the inhibition is 4.6% (inactive).

With `COc1ccc(N2CCN(Cc3ccc(Br)s3)CC2)cc1`, the inhibition was 78.3% (active).

Turning to `CCC1CCCCN1CCNS(=O)(=O)c1ccc2c(c1)CCN2C(C)=O` (stereo unspecified), the inhibition is 15.6% (inactive).

`CSc1nc(C)nc2c1c(=O)n(C)c(=O)n2C`: the inhibition was -6.6% (inactive).

`Cc1ccc(C(=O)OC2=CC(=O)CC(C)(C)C2)cc1`: the inhibition was 28.3% (inactive).

On to `COc1ccc(NC2CC(=O)N(C)C2=O)cc1` (stereo unspecified), for which the inhibition was 1.8% (inactive).

`CCOc1ccccc1C(=O)NCCCn1ccnc1`: the inhibition was 65.1% (active).

For the compound `O=C(CS(=O)(=O)Cc1ccccc1)NCC1CCCO1` (stereo unspecified), the inhibition is -17.4% (inactive).

On to `CC(Cc1cccs1)NC(=O)NC1CCCCC1` (stereo unspecified), for which the inhibition is 12.2% (inactive).

`CC1CCC(NC(=O)c2ccc(N3CCCC3=O)cc2)CC1` (stereo unspecified): the inhibition is 5.2% (inactive).

Consider `CCOC(=O)c1cnc(SCc2nc(N)nc(Nc3ccc(OC)cc3)n2)nc1N`, for which the inhibition is 40.5% (inactive).

Take `CN=C1SC(C(=O)O)CC(=O)N1C` (stereo unspecified): the inhibition is -6.4% (inactive).

With `CCC(C(=O)N1CCOCC1)n1c(C(=O)OC)cc2occc21` (stereo unspecified), the inhibition is 12.8% (inactive).

For `Cc1ccc(NC2=NC(c3ccccc3)n3c(nc(C)cc3=O)N2)cc1` (stereo unspecified), the inhibition is 35.5% (inactive).

Consider `COCCn1c(CN(Cc2ccccc2)Cc2ccccc2)nc2c1c(=O)n(C)c(=O)n2C`, for which the inhibition is 96.4% (active).

With `Cc1cc(C(F)(F)F)nn1-c1nc(-c2ccco2)cc(C(F)(F)F)n1`, the inhibition is 3.1% (inactive).

For `O=C(Nc1nccs1)C1CCN(S(=O)(=O)c2ccc(Cl)c(C(F)(F)F)c2)CC1`, the inhibition was -45.5% (inactive).

On to `CCOC(=O)N1CCN(C(=O)c2nn(-c3ccc(C)cc3)c(=O)c3c2c2ccccc2n3C)CC1`, for which the inhibition is 8.8% (inactive).

Consider `C=C(C)COc1ccc(-c2n[nH]c(C)c2-c2ccccc2OC)c(O)c1`, for which the inhibition was 54.9% (active).

On to `CCC(C)(C)n1nnnc1C(c1cccs1)N1CCN(c2nc3ccccc3s2)CC1` (stereo unspecified), for which the inhibition is 71% (active).

In the case of `O=C(NCc1cccs1)C1CCN(S(=O)(=O)c2ccc3c(c2)OCCO3)CC1`, the inhibition is -174% (inactive).

For `O=C(O)CCN1C(=O)CC2(CCCCC2)C1=O`, the inhibition is 11.2% (inactive).

As for `O=C(CN1CCN(CC(=O)Nc2ccc3c(c2)OCO3)CC1)Nc1ccc(F)cc1`, the inhibition is 33.1% (inactive).

As for `COC(=O)c1ccc(Cc2ccccc2)o1`, the inhibition was -29.6% (inactive).

For the compound `Cc1ccc(CNC(=O)C2CCCN2C(=O)NCc2ccccc2)cc1` (stereo unspecified), the inhibition was -10% (inactive).

For `C/C(=N\NC(=O)Cc1ccc(Cl)cc1)c1ccccn1`, the inhibition was 32.4% (inactive).

On to `c1nnc2c3c4c(sc3ncn12)CCC4`, for which the inhibition was 8.2% (inactive).

Consider `COc1cc(C(=O)N2CCN(C/C=C/c3ccccc3)CC2)cc(OC)c1C`, for which the inhibition was 67.7% (active).

For the compound `CCC(C)NC(=O)CCCc1ccccc1` (stereo unspecified), the inhibition was -17.4% (inactive).

With `COc1ccc(Cn2c(C)c(C)c(C#N)c2NC(=O)Nc2ccc(F)cc2)cc1`, the inhibition was 13.6% (inactive).

As to `CCOC(=O)CSc1nnc(CNC(=O)Cc2ccccc2)n1-c1ccccc1OC`, the inhibition is 8.6% (inactive).

Regarding `COc1ccccc1Oc1ccc(S(=O)(=O)Nc2cccnc2)cc1`, the inhibition is 84.9% (active).

In the case of `CCOc1ccc(C(=O)NCCCN2CCCC2=O)cc1`, the inhibition was 12.3% (inactive).

`O=C(Nc1ccncc1)c1cc2ccccc2o1`: the inhibition was 86% (active).

Take `CC(C)=C1SC(N2CCN(c3cccc(C)c3)CC2)=NC1=O`: the inhibition was -36.8% (inactive).

On to `Cn1cc(S(=O)(=O)N2CCN(c3ccc(F)cc3)CC2)c(=O)n(C)c1=O`, for which the inhibition is -8.1% (inactive).

As to `O=c1[nH]nc(Cc2ccccn2)c2ccccc12`, the inhibition was -9.2% (inactive).

For the compound `CCOC(=O)N1CCN(C(=O)COc2ccc(Br)cc2)CC1`, the inhibition is -4.3% (inactive).

Turning to `O=C(Cn1nnc2ccccc2c1=O)Nc1cc(C(F)(F)F)ccc1N1CCOCC1`, the inhibition was 60.7% (active).

As for `COc1ccc(N=Cc2c(O)[nH]c3ccccc23)cc1OC`, the inhibition was 2.9% (inactive).

In the case of `Cc1ccc(C(CC(=O)O)Nc2nc(N3CCCCC3)nc(N3CCCCC3)n2)cc1` (stereo unspecified), the inhibition is 45.8% (inactive).
